Screen size: about 96,000 compounds; about 19,000 (20%) were called active.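 How the source made its calls: active means blocking of liver enzyme CYP2C9 beyond about 50% at 5 µM (limit read from the data); inactive means the rest.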 These entries were drawn from the full list.
molecular target: Cytochrome P450 2C9 (Homo sapiens) (UniProt P11712); assay: blockers of cytochrome P450 2C9 activity – biochemical, luminescence, ADME assay, primary screen (AID 777); details: CYP2C9 Supersomes, luciferin-H conversion, at 5 µM, stronger effect = higher value
Sequence (P11712 whole entry, looked up): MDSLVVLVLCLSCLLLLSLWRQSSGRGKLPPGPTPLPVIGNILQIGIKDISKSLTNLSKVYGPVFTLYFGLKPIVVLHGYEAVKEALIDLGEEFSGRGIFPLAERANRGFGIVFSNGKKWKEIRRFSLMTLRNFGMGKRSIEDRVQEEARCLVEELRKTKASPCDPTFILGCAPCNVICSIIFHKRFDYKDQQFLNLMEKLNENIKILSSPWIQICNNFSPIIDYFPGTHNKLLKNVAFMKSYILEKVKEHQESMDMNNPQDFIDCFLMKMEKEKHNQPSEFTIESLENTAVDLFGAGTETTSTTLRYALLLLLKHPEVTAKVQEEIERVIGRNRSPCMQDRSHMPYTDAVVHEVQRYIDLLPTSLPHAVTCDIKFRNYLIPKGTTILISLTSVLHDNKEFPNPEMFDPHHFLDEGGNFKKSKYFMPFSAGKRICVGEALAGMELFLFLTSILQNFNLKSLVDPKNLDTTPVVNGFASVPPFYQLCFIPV

Row | Structure (SMILES) | inhibition
1 | CCCCOC(=O)CNc1nnc(SCC(=O)OCC)[nH]c1=O | 1% (inactive)
2 | COc1cc(OC)c(-n2c(C)cc(C=O)c2C)cc1Cl | 16.9% (inactive)
3 | COc1ccccc1NC(=O)C1=C(C)NC2=C(C(=O)CCC2)C1c1ccc(C)o1 (stereo not drawn) | 10.7% (inactive)
4 | Cc1ccc(S(=O)(=O)Nc2nc3ccccc3nc2N2CCc3ccccc3C2)cc1 | 96% (active)
5 | Nc1ccc(-c2sc(N)nc2-c2ccccc2)cc1 | 12.4% (inactive)
6 | C=CCn1c(Cn2nnc3ccccc32)nnc1SCC(=O)N/N=C/c1cc(Br)cc(OC)c1O | 54% (active)
7 | O=C(Nc1ccc(Cl)cc1)OCc1cc(-c2ccccc2)on1 | 64.4% (active)
8 | COc1ccccc1NS(=O)(=O)N(C)C | -23% (inactive)
9 | COc1ccccc1N1CCN(C(=O)c2cc3c(-c4ccc(Cl)cc4)nn(C)c3s2)CC1 | 97.6% (active)
10 | N#C/C(=C1\CCCN1)c1nc(-c2ccccc2)cs1 | 40.4% (inactive)
11 | O=[N+]([O-])c1ccccc1/C=N/n1c(COc2ccccc2)n[nH]c1=S | 8.7% (inactive)
12 | Cc1ccc(C(=O)Nc2nnc(-c3cccs3)s2)cc1C | 2% (inactive)
13 | Cn1c(CO)cnc1SCc1ccccc1 | 3.4% (inactive)
14 | O=c1c2ccccc2oc2nc3n(c(=O)c12)CCCS3 | -21.3% (inactive)
15 | Cn1c2ccccc2n2c(=O)c(=O)n(CC(=O)c3ccc(F)cc3)nc12 | -18% (inactive)
16 | c1ccc2cc(OCCN3CCCC3)ccc2c1 | 2.2% (inactive)
17 | Cc1ccc(S(=O)(=O)N(C)CC(=O)N2CCc3ccccc32)cc1 | -132% (inactive)
18 | COC(=O)c1sccc1NC(=O)c1cc(OC)c(OC)c(OC)c1 | 7.6% (inactive)
19 | COc1ccc(CN2CCn3ncc(C(=O)Nc4ccc(Cl)cc4Cl)c3C2=O)cc1 | 14.3% (inactive)
20 | C=CCOc1ccc(/C=N/n2cncn2)cc1OC | 57.5% (active)
21 | CCN(CC)c1ccc(/C=N/Nc2nc(C)cc(=O)[nH]2)cc1 | -21.5% (inactive)
22 | S=c1[nH]nc(-c2ccco2)n1/N=C/c1ccc(Br)s1 | -24.6% (inactive)
23 | O=C(CN1CCN(S(=O)(=O)/C=C/c2ccccc2)CC1)NC(=O)NCc1ccco1 | 40.2% (inactive)
24 | COCCCNC(=O)COc1cc(C)c(Cl)c(C)c1 | -73.4% (inactive)
25 | Cc1ccc(SCCC(=O)OCC(=O)Nc2ncc(Cl)cc2Cl)cc1 | 37.2% (inactive)

Row | Structure (SMILES) | inhibition
26 | CCOC(=O)c1ccc(NC(=O)Cn2nnc(-c3ccc(C)cc3)n2)cc1 | 32% (inactive)
27 | COc1cc(C(=O)Nc2nccs2)cc(OC)c1OC | 42% (inactive)
28 | CC1C(c2ccccc2)=[N+]([O-])C2(CCCC2)N1O (stereo not drawn) | 37.7% (inactive)
29 | Cc1cc(NC(=O)COn2nnc3ccccc32)no1 | 24.9% (inactive)
30 | CC(C)OC(=O)C(C#N)c1nc2ccccc2nc1N1CCN(Cc2ccc3c(c2)OCO3)CC1 (stereo not drawn) | 16.9% (inactive)
31 | CCOC(=O)CSc1nnc(-c2ccco2)n1C | -20.3% (inactive)
32 | CCOC(=O)C1=C(CNC2CCCCC2)NC(=O)NC1c1cc(C)ccc1C (stereo not drawn) | 84.7% (active)
33 | CCOC(=O)c1c(NC(=S)Nc2ccccc2)sc2c1CCN(C)C2 | 24.5% (inactive)
34 | Nc1ccc(Oc2ccc(Cl)cc2)cc1 | 22.5% (inactive)
35 | COc1ccc2nc(NC3=NCN(CC4CCCO4)CN3)nc(C)c2c1 (stereo not drawn) | 1.3% (inactive)
36 | O=C1OC(NC(=O)c2ccccc2)C(N2CCOCC2)=C1Cl (stereo not drawn) | -6.9% (inactive)
37 | CCCCCCc1cc2cc(-c3nnc(-c4ccccc4)o3)c(=O)oc2cc1O | 90.8% (active)
38 | Cc1ccccc1OCc1nnc(SCC(=O)N2c3ccccc3Sc3ccc(Cl)cc32)o1 | 57.3% (active)
39 | CCCS(=O)(=O)C(=C1Nc2ccccc2N1)S(=O)(=O)CCC | 8.7% (inactive)
40 | CCn1c(SCC(=O)c2ccc3ccccc3c2)nnc1-c1cccs1 | 3.9% (inactive)
41 | CCCCc1c(O)nc2n(c1=O)CCS2 | -21.9% (inactive)
42 | CCCCSc1nnc(-c2ccc(NC(=O)CC)cc2)n1C | -15.8% (inactive)
43 | O=C(Cn1nc(C(F)(F)F)c2c1CCC2)NCc1ccc(F)cc1 | -216% (inactive)
44 | Cc1nnc(OCC(=O)NCCC2=CCCCC2)c2ccccc12 | -29.1% (inactive)
45 | CCc1cc(C(c2ccccc2OC)N2CCOCC2)c(NC(=O)c2ccccc2)s1 (stereo not drawn) | 85.2% (active)
46 | Cc1cc(C)c([N+](=O)[O-])cc1-c1ccc(/C=N/NC(=O)c2nonc2N)o1 | 22.2% (inactive)
47 | O=C1CC(c2ccccc2)C(=O)N1c1cccc(O)c1 (stereo not drawn) | 45% (inactive)
48 | O=C(O)CCC(=O)Nc1ccc(N2CCOCC2)cc1 | 3.7% (inactive)
49 | COc1ccc(-n2c(SCC(=O)NCc3ccco3)nnc2-c2c[nH]c3ccccc23)cc1 | 58.8% (active)
50 | CCS(=O)(=O)c1ccc2oc(SCC(=O)N3c4ccccc4CC3C)nc2c1 (stereo not drawn) | 46.1% (inactive)

Row | Structure (SMILES) | inhibition
51 | COCCNC(=O)CN(C(=O)CCC(=O)Nc1cc(C)on1)c1ccc(C)cc1C | -2.4% (inactive)
52 | O=C(NCCN1CCN(Cc2ccccc2)CC1)c1cc2c(=O)[nH]c3ccccc3c2s1 | 31% (inactive)
53 | Cc1cccc(NC(=S)N2CCC(c3nc4ccccc4s3)CC2)c1 | -16.4% (inactive)
54 | CC(C)COC(=O)C1C2C=CC3(CN(C(C)c4ccc(Br)cc4)C(=O)C13)O2 (stereo not drawn) | 9.2% (inactive)
55 | Cc1ccc(C(c2nnnn2CS(=O)(=O)c2ccc(C)cc2)N2CCC(C(N)=O)CC2)cc1 (stereo not drawn) | 6.2% (inactive)
56 | O=C(Nc1ccc2c(c1)CCC2)c1cccc(S(=O)(=O)N2CCN(c3ccc(F)cc3)CC2)c1 | 39.9% (inactive)
57 | Cc1cc(=O)n2nc(N3CCCC(C(=O)NCCC4=CCCCC4)C3)sc2n1 (stereo not drawn) | 61.7% (active)
58 | CCc1ccc(-c2cc(C(=O)NCc3ccco3)c3ccccc3n2)s1 | 39.4% (inactive)
59 | COc1ccc(C(=O)n2nc(-c3ccc(Cl)cc3)nc2N)cc1OC | -12.4% (inactive)
60 | COc1c(C(=O)N2CCCC2)ccc2ccccc12 | -19.3% (inactive)
61 | N/C(=N\OC(=O)CCc1ccccc1)c1ccc(Cl)cc1 | 8.3% (inactive)
62 | C=CCn1c2ccccc2c2nnc(SC(CC)C(=O)Nc3nc(C)c(C(=O)OCC)s3)nc21 (stereo not drawn) | 75% (active)
63 | CC(C)(C)n1nnc(CCc2nnn(C(C)(C)C)n2)n1 | 3.2% (inactive)
64 | COc1ccc(NC(=O)CC2COc3ccccc3O2)c(OC)c1 (stereo not drawn) | 5.9% (inactive)
65 | Cc1ccc(C(=O)COc2cccc(NC(=O)c3ccco3)c2)cc1 | 32.1% (inactive)
66 | Cc1nnc(NC(=O)Nc2ccc(Cl)c(Cl)c2)s1 | 48.4% (inactive)
67 | CCOC(=O)N1CCN(CC(=O)Nc2cc(C)nn2-c2nc3ccccc3s2)CC1 | 25.8% (inactive)
68 | CCCCCOC(=O)c1ccc(N2C(=O)C3C4C=CC(C4)C3C2=O)cc1 (stereo not drawn) | 46.3% (inactive)
69 | C=CCn1c(COc2cccc3cccnc23)nnc1SCC(=O)OC | -306% (inactive)
70 | O=C(O)CSc1nccn1-c1cccc(Cl)c1 | 57.5% (active)
71 | O=[N+]([O-])c1ccc(N2CCN(S(=O)(=O)c3ccc4ccccc4c3)CC2)cc1NCc1ccco1 | 27.8% (inactive)
72 | Cc1cc(C(C)(C)C)oc1C(=O)N(CC(=O)NC1CCCC1)Cc1ccc(Cl)cc1 | -11.5% (inactive)
73 | CCOC(=O)Nc1ccc2c(c1)N(C(=O)CCN1CCN(CCO)CC1)c1ccccc1CC2 | -14% (inactive)
74 | Cc1c(CCO)c(=O)[nH]n1C(=O)c1c(F)cccc1F | -4.2% (inactive)
75 | Cc1nc2c(-c3ccc(F)cc3)c(C)nn2c(C)c1CCC(=O)N1CCN(c2ccccn2)CC1 | 13.1% (inactive)

Row | Structure (SMILES) | inhibition
76 | CCOC(=O)c1ccc(N2C(=O)CC(N3CC(C)OC(C)C3)C2=O)cc1 (stereo not drawn) | 5.1% (inactive)
77 | Cc1ccc(C(=O)CSc2nc3ccccc3c(=O)n2N)o1 | 34.2% (inactive)
78 | CCOC(=O)C1CCc2nc3ccccc3c(=O)n21 (stereo not drawn) | 3.3% (inactive)
79 | Cc1nc2ccc(S(=O)(=O)NCC(=O)NCCN3CCCCC3C)cc2s1 (stereo not drawn) | 8.5% (inactive)
80 | COc1ccc2oc(=O)c(C(=O)N3CCN(c4ccccc4F)CC3)cc2c1 | 28.7% (inactive)
81 | Cc1noc(C)c1C(=O)Nc1ccccn1 | 3.8% (inactive)
82 | O=S(=O)(c1ccc(Sc2nnc3ccccn23)nc1)N1CCOCC1 | -4.9% (inactive)
83 | Cc1cc(NC(=O)CCC2COc3ccccc3O2)no1 (stereo not drawn) | 7.1% (inactive)
84 | O=c1ccn(Cc2ccccc2Cl)cc1 | -5.8% (inactive)
85 | CCOC(=O)CSc1ncc(-c2cccc(Cl)c2)cn1 | 14.2% (inactive)
86 | O=C(CN1CCN(S(=O)(=O)c2ccc(Cl)s2)CC1)NCc1ccc(Cl)cc1 | 55.1% (active)
87 | Cc1cc(C)c(C#N)c(SCc2ccc3c(c2)OCO3)n1 | 90.5% (active)
88 | COc1ccccc1NC(=O)/C=C/C(N)=O | -19.3% (inactive)
89 | CCCC(=O)N1CCc2[nH]c3ccccc3c2C1 | 8.3% (inactive)
90 | Cc1ccc2nc(NC(=O)C3CCN(S(=O)(=O)c4ccc5c(c4)oc(=O)n5C)CC3)sc2c1 | -47.7% (inactive)
91 | COc1ccc(/C=N/Nc2nc3ccccc3c(=O)[nH]2)cc1 | 9.9% (inactive)
92 | CCCNC(=O)NCc1ccc(N2CCCC2=O)cc1 | 17.2% (inactive)
93 | CCCCNC(=O)C(=O)c1ccccc1NC(C)=O | 15.4% (inactive)
94 | Cc1ccc(SCCN2C(=O)NC(C)(C)C2=O)cc1 | 68.6% (active)
95 | Cc1cccn2c(=O)c(/C=C(\C#N)S(=O)(=O)c3ccc(Cl)cc3)c(N3CCC(C(N)=O)CC3)nc12 | 96.9% (active)
96 | CCC(C(=O)NCc1ccc(OC)cc1)n1nc(C)n2c(cc3occc32)c1=O (stereo not drawn) | 82.8% (active)
97 | CC(C)NS(=O)(=O)c1ccc(OCC(=O)Nc2ccc3c(c2)OCCO3)cc1 | 40.9% (inactive)
98 | CCn1nc(C(=O)OCC(=O)N2c3ccccc3CC2C)c2ccccc2c1=O (stereo not drawn) | 80.7% (active)
